# Measurements: PubChem BioAssay AID588342 (National Center for Advancing Translational Sciences (NCATS), 2011)
# Among all 360,000 compounds or so, about 25,000 (6.9%) were called active. Inconclusive results (about 9%) are left out. The call rests on the fitted dose curve; in most records, active means well fitted inhibition curve with a large enough effect; inconclusive means small, poorly fitted or top-dose-only effect; inactive means flat fitted curve, though single readings scatter. Shown is part of a subset that was picked to be rich in actives.
# Biological target: Luciferin 4-monooxygenase (Photinus pyralis) (UniProt P08659)
# Sequence (P08659 whole entry, looked up): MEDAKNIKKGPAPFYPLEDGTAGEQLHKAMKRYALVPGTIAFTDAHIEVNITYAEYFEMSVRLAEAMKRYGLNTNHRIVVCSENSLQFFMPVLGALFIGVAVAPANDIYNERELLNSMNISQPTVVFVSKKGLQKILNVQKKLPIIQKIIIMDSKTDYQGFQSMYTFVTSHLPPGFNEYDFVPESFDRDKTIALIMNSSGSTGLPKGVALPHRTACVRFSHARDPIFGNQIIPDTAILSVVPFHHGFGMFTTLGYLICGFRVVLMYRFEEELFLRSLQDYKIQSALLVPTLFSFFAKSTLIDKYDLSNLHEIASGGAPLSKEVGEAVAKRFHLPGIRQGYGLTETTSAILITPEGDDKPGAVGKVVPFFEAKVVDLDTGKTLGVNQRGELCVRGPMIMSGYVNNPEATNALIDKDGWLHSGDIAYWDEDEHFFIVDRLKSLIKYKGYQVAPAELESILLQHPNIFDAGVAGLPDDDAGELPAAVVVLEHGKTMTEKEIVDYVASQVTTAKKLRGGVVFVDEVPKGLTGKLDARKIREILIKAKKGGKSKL
# Assay: qHTS profiling assay for firefly luciferase inhibitor/activator using purifed enzyme and Km concentrations of substrates (counterscreen for miR-21 project); further: nearly all actives have a fitted effect of over 55% in size;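 on activity change, negative = inhibition: plate controls were vehicle for no effect and reference inhibitor for full effect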
# Details: purified FLuc, luminescence inhibition; series mostly up to 57.5 µM; activity change, negative = inhibition: at the top concentration
# Summary of the method: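 Biochemical qHTS of compounds, final roughly 60 µM downward over six points, against 10 nM purified firefly luciferase using Km concentrations of substrates (10 uM D-luciferin, 10 uM ATP) in Tris acetate pH 7.5 buffer; luminescence output.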
# Potency means the concentration at half of the fitted maximal effect.
SMILES,"activity change, negative = inhibition",Potency
Cc1c(NC(=O)c2cc(=O)c3ccccc3o2)c(=O)n(-c2ccccc2)n1C,-1.55% (inactive),
CSc1ncccc1C(=O)Nc1nc2ccc(F)cc2s1,,19 µM (active)
COc1ccc(CC(=O)c2ccc(O)cc2O)cc1OC,-6.24% (inactive),
Cc1ccc(N(C(=O)Cc2cccs2)C(C(=O)NCC2CCCO2)c2ccncc2)cc1 (stereo not drawn),,16.9 µM (active)
O=C(N/N=C/c1ccc(Br)o1)c1cncc(Br)c1,-5.46% (inactive),
CC(C)Cn1cnc2c1c(=O)n(CC(O)c1ccccc1)c(=O)n2CC(C)C (stereo not drawn),1.94% (inactive),
CC1CCCC(C)N1C(=O)CSc1nnnn1C1CCCC1 (stereo not drawn),-15.9% (inactive),
COc1ccccc1N=C1SC(C)CN1C(=O)C1CCC1 (stereo not drawn),1.9% (inactive),
C/C(N)=C(/C#N)C(=O)COC(=O)C1=NN(c2ccccc2)C(=O)CC1,3.91% (inactive),
NC(=O)N/N=C\c1cccs1,4.22% (inactive),
Cc1ccc(NC(=O)c2cc(-c3ccccc3O)n[nH]2)cc1C,-1.11% (inactive),
O=C(Cc1cccs1)N1CCCC(c2nc(-c3ccc(S(=O)(=O)N4CCCC4)cc3)no2)C1 (stereo not drawn),-0.16% (inactive),
COC(=O)Cc1ccc(OC(=O)C2CCN(S(=O)(=O)c3ccc(OC)c(OC)c3)CC2)cc1,1.97% (inactive),
COc1cccc(NC(=O)c2nn(C34CC5CC(CC(C5)C3)C4)cc2[N+](=O)[O-])c1,-19.1% (inactive),
O=C(NCc1ccccn1)C1CCN(S(=O)(=O)c2ccc(Br)cc2)CC1,-0.607% (inactive),
CC(Oc1ccccc1F)C(=O)NN (stereo not drawn),1.14% (inactive),
CC(C)CC(=O)NC(=S)NCc1ccccc1,-2.33% (inactive),
CCC(=O)N1CCc2cc(Br)cc(S(=O)(=O)CCC(=O)NCCc3ccc(OC)c(OC)c3)c21,-1.48% (inactive),
O=C(O)Cc1ccc(NC(=O)Nc2cccc3ccccc23)cc1,-15.7% (inactive),
COC(=O)c1cc(=O)n(-c2c(Cl)cc(C(F)(F)F)cc2Cl)[nH]1,-0.736% (inactive),
CN(C)c1ccc(C=C2C(=O)OC3(CCCC3)OC2=O)cc1,,23.9 µM (active)

SMILES,"activity change, negative = inhibition",Potency
COc1ccc(S(=O)(=O)n2cnc3ccccc32)c(C)c1,4.47% (inactive),
CCOc1ccc(N(CC)C(=O)C2CCN(S(=O)(=O)c3cccc4nonc34)CC2)cc1,5.23% (inactive),
CN1C(C(=O)NCc2ccco2)CC2Cn3c(nc4ccccc43)C21 (stereo not drawn),-5.4% (inactive),
O=C(c1ccc(Cl)c(S(=O)(=O)N2CCCCCC2)c1)N1CCN(c2ccc(O)cc2)CC1,4.76% (inactive),
Cc1cc(C)n2nc(C(=O)Nc3cccc(S(=O)(=O)N4CCOCC4)c3)nc2n1,3.28% (inactive),
CCc1ccc(CNC(=O)C2CCCN(c3nc4ccccc4o3)C2)cc1 (stereo not drawn),3.01% (inactive),
COC(=O)c1c(-c2ccc(C)cc2)csc1N,0.678% (inactive),
CC(=O)c1cccc(Nc2ccc3cc(S(=O)(=O)N4CCC(C)CC4)ccc3n2)c1,0.763% (inactive),
O=C(O)CCCCCNc1ncnc2ccc(Br)cc12,0.793% (inactive),
CCOc1ccc(NC(=O)CN(C)C(=O)Cc2sc(C)nc2-c2ccc(F)cc2)cc1OCC,1.86% (inactive),
CCN1CCN(CCCNC(=O)c2ccc3c(c2)sc2nc(-c4ccc(OC)cc4)cn23)CC1,-13.1% (inactive),
COc1ccc(CCN2C(=O)N(c3cccc(OC)c3)C(=O)C2CC(=O)Nc2ccccc2)cc1 (stereo not drawn),-3.46% (inactive),
CC(C)(C)OC(=O)N1CCC(c2c(C(=O)N3CCN(c4cccc(Cl)c4)CC3)cnn2-c2cccc(Cl)c2)CC1,-3.13% (inactive),
CC(=O)c1ccc(NC(=O)CSC(=S)N2CCCC2)cc1,-11.5% (inactive),
Cc1nnc(NC(=O)CSc2nc3c([nH]c4ccccc43)c(=O)n2-c2cccc(Cl)c2)s1,-1.54% (inactive),
Cc1ccnc(Nc2nc3ccccc3s2)n1,,1.9 µM (active)
CCc1ccc(NC(=O)CCS(=O)(=O)c2cc3c(cc2Cl)NC(=O)CO3)cc1,0.0113% (inactive),
O=C(Nc1ccn(Cc2ccccc2)n1)c1cccc(F)c1,,4.78 µM (active)
CCN(CC)c1ccc2cc(C(N)=O)/c(=N\NC(=O)c3ccncc3)oc2c1,,16.9 µM (active)
O=C(Nc1ccc(Cl)cc1)c1ccsn1,,12 µM (active)
Cc1cc(OC(C)C(=O)Nc2ccc(S(=O)(=O)Nc3onc(C)c3C)cc2)cc(C)c1Cl (stereo not drawn),-0.156% (inactive),

SMILES,"activity change, negative = inhibition",Potency
N#CC(=C1SC=CS1)c1nc(-c2ccccc2)cs1,,7.57 µM (active)
CCNc1nc(SCCOc2ccccc2)nc(N(C)C)n1,-13.8% (inactive),
O=c1[nH]nc(CSCc2ccccc2Cl)[nH]1,2.07% (inactive),
Cc1ccc(-c2noc(-c3nnn(-c4cccc(C(F)(F)F)c4)c3N)n2)cc1,0.761% (inactive),
CC(C)Sc1ncnc2c1cnn2-c1ccccc1,,1.51 µM (active)
CCCCCCC(=O)Nc1nc(C)c(-c2csc(Nc3cc(Cl)ccc3OC)n2)s1,3.19% (inactive),
O=c1c2ccccc2n(Cc2cccc(Cl)c2)c(=O)n1Cc1ccccc1,-7.92% (inactive),
Cc1cccc(-n2ccnc2SCC(=O)Nc2cc(C(F)(F)F)ccc2Cl)c1,-5.71% (inactive),
Cc1cc(SCc2c(F)cccc2Cl)nc(=O)[nH]1,1.07% (inactive),
Cc1ccccc1-n1nc(C)c2c1N=C1C(Cl)=CC(Cl)=CN1C2c1ccc(C(=O)O)cc1 (stereo not drawn),-8.87% (inactive),
CCN(CC(=O)Nc1ccccc1C(F)(F)F)C(=O)C1CCN(C(=O)Nc2ccccc2)CC1,2.43% (inactive),
CCOCCCNC(=O)C(NC(=O)c1ccccc1O)c1ccccc1 (stereo not drawn),-1.29% (inactive),
S=C(c1ccccc1)N1CCCC1,-0.387% (inactive),
Nc1nonc1C(=O)NCCc1ccccc1,-0.421% (inactive),
Cc1ccc(-n2nc(C)c3c(C)cc(=O)n(CC(=O)Nc4ccc(C(C)C)cc4)c32)cc1,-0.504% (inactive),
Cc1c(CNC(C)c2ccccc2)c(C(=O)O)c(C)n1Cc1c(F)cccc1Cl (stereo not drawn),-7.24% (inactive),
CCN1CCCC1CNC(=O)c1cc2cc(OC)c(OC)cc2[nH]1 (stereo not drawn),0.324% (inactive),
COc1ccc(/C=C2\SC(=O)N(CCC(=O)NCCCn3ccnc3)C2=O)cc1,,13.5 µM (active)
Fc1ccc2nc(Nc3nc4c(s3)CCCC4)sc2c1,,3.01 µM (active)
Cc1ccc(CN2CC(C(=O)N3CCN(S(=O)(=O)c4ccccc4)CC3)CC2=O)cc1 (stereo not drawn),-0.636% (inactive),
FC(F)(F)C1CCCN(c2nsc3ccccc23)C1 (stereo not drawn),,9.53 µM (active)
